# Experimental data reported in PubChem BioAssay (NCI).
# About 79,000 compounds went through this panel and 15% of them were active in at least one assay; those are over-represented in the sample as a whole. A number with no mark means an inactive call. Active and inactive are the calls of the source. No stated cut-off is given here; in the data, active means growth inhibition above about 70%; inactive means the rest. Where a SMILES comes first, the peptide text is derived from it. [ ]: non-standard residue; d: D form. The star is where a group is joined. Phe(4-NO2) = N[CH](Cc1ccc([N+](=O)[O-])cc1)C(=O)O; Boc = CC(C)(C)OC(=O)*
# What was measured:
# [1] = NCI Yeast Anticancer Drug Screen. Data for the rad50 strain (AID 155);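 further: 0% = growth of vehicle-only cultures of the same strain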; conditions: S. cerevisiae rad50 strain growth inhibition, stronger effect = higher value
# Outline: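 Vehicle-treated cultures provide the reference for the growth inhibition reported for compound-exposed, repair-deficient yeast.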
# [2] = NCI Yeast Anticancer Drug Screen. Data for the mec2-1 strain (AID 157); conditions: S. cerevisiae mec2-1 strain, stronger effect = higher value
# Outline: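 Using mec2-1 yeast: add compound, measure growth, express inhibition versus vehicle-treated cultures.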
# [3] = NCI Yeast Anticancer Drug Screen. Data for the sgs1 mgt1 strain (AID 161);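 further: 0% = growth of cultures given vehicle only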; conditions: S. cerevisiae sgs1 mgt1 strain, stronger effect = higher value
# Outline: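 Yeast cells carrying a defined DNA-repair defect were exposed to test compounds. Growth inhibition was measured relative to vehicle-treated controls.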
# [4] = NCI Yeast Anticancer Drug Screen. Data for the cln2 rad14 strain (AID 165);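 further: 0% = growth equal to vehicle treated cultures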; conditions: S. cerevisiae cln2 rad14 strain, stronger effect = higher value
# Outline: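 Yeast strain cln2 rad14, bearing defects in cell cycle control and DNA repair, serves as the test system; values reflect growth inhibition compared with vehicle.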
# [5] = NCI Yeast Anticancer Drug Screen. Data for the bub3 strain (AID 167); conditions: S. cerevisiae bub3 mutant strain, stronger effect = higher value
# Outline: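 Mutant yeast screening strain plus compound; vehicle-treated cultures serve as the 0% inhibition reference.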
# [6] = NCI Yeast Anticancer Drug Screen. Data for the mlh1 rad18 strain (AID 175); conditions: S. cerevisiae mlh1 rad18 strain growth inhibition, stronger effect = higher value
# Outline: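 Steps: expose repair-defective yeast to compound; measure growth; express inhibition against vehicle-treated controls.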
# [7] = at 5.0 µM (retest, dose inferred, filed as 0.5)
# [8] = at 50.0 µM (retest, dose inferred, filed as 5.0)
SMILES,"growth inhibition [1, 7]","growth inhibition [1, 8]",growth inhibition ([1]; at 50.0 µM),"growth inhibition [2, 7]","growth inhibition [2, 8]",growth inhibition ([2]; at 50.0 µM),"growth inhibition [3, 7]","growth inhibition [3, 8]",growth inhibition ([3]; at 50.0 µM),"growth inhibition [4, 7]","growth inhibition [4, 8]",growth inhibition ([4]; at 50.0 µM),"growth inhibition [5, 7]","growth inhibition [5, 8]",growth inhibition ([5]; at 50.0 µM),"growth inhibition [6, 7]","growth inhibition [6, 8]",growth inhibition ([6]; at 50.0 µM)
CNC(=O)CCC(NC(=O)OC(C)(C)C)C(=O)NC(Cc1ccc([N+](=O)[O-])cc1)C(=O)NCC(=O)NC (centres undefined) (Boc-Glu(NHMe)-[Phe(4-NO2)]-Gly-NHMe; configuration not given here),9%,-1%,-5.5%,-3%,2%,-1.65%,-7%,3%,8.8%,-4%,4%,37.6%,-15%,-1%,-1.9%,-9%,6%,-8.8%
COc1cc(/C=C/C(=O)Sc2ccccc2)cc(OC)c1O,1%,47%,74.7% (active),0%,58%,58.6%,-3%,60%,59.2%,2%,38%,75.7% (active),2%,70% (active),51%,-2%,58%,50.6%
O=[N+]([O-])c1ccc(CO)o1,10%,68%,93.1% (active),0%,10%,38.8%,2%,14%,76.4% (active),3%,-2%,29.1%,0%,1%,26.7%,6%,33%,84.5% (active)
CC(=O)C1(O)C(Br)CC2C3CC=C4CC(O)CCC4(C)C3CCC21C (centres undefined),43%,98% (active),90.3% (active),37%,99% (active),79.5% (active),46%,98% (active),86.4% (active),37%,98% (active),87.9% (active),49%,98% (active),85% (active),53%,98% (active),83.8% (active)
CC(C)(S[S-])S[S-].[Ti].[c-]1[c-][c-][cH-][c-]1.[c-]1[c-][c-][cH-][c-]1,23%,97% (active),84.1% (active),-2%,98% (active),57.9%,10%,98% (active),95.2% (active),11%,97% (active),21.7%,24%,98% (active),46.4%,31%,98% (active),87.3% (active)
Cc1ccc(C2C(O)=C(c3ccccc3)Sc3ccc(C)cc32)cc1 (centres undefined),12%,33%,35.6%,-5%,77% (active),2.45%,5%,74% (active),77% (active),-5%,51%,23.2%,-4%,39%,13.4%,-8%,81% (active),31.4%
COc1ccccc1NC(=O)C1=CNC(C)=C(C(=O)Nc2ccccc2OC)C1/C=C/c1ccccc1 (centres undefined),1%,18%,43.5%,-4%,1%,-0.75%,1%,17%,-1.95%,-1%,-8%,-6.3%,-2%,-8%,-1.9%,-1%,7%,15.3%
CCc1ccc(N(C(C)=O)C2=C(Cl)C(=O)c3ccccc3C2=O)cc1,99% (active),99% (active),98.4% (active),100% (active),99% (active),91% (active),100% (active),100% (active),99.2% (active),99% (active),99% (active),77% (active),99% (active),100% (active),67.9%,100% (active),99% (active),98.7% (active)
Cc1ccccc1N=Nc1c(C)nn(C(N)=S)c1-c1ccccc1,6%,85% (active),95.2% (active),-15%,96% (active),57.1%,-5%,96% (active),94.8% (active),-6%,87% (active),-4.5%,-3%,97% (active),34.5%,12%,97% (active),96.3% (active)
CCCCCCOC(=O)C(N)Cc1ccc(OC)cc1 (centres undefined),5%,21%,39.2%,7%,29%,40.5%,6%,42%,56.2%,2%,17%,32.4%,5%,80% (active),52%,-1%,43%,48.1%
COc1ccc(OCC(O)CN2CCN(c3cccc(Cl)c3)CC2)cc1 (centres undefined),-2%,-3%,72.5% (active),15%,28%,37.6%,1%,23%,95.5% (active),-6%,-7%,33.6%,-4%,8%,42.6%,20%,31%,69.9%
C[C@]12CC[C@H]3[C@@H](CCC4=CC(=O)CC[C@@]43C)[C@@H]1CC[C@@H]2O[Si](O[C@H]1CC[C@H]2[C@@H]3CCC4=CC(=O)CC[C@]4(C)[C@H]3CC[C@]12C)(O[C@H]1CC[C@H]2[C@@H]3CCC4=CC(=O)CC[C@]4(C)[C@H]3CC[C@]12C)c1ccccc1,5%,59%,75.9% (active),1%,62%,89.9% (active),-1%,93% (active),97.5% (active),-6%,33%,58.6%,4%,77% (active),81.5% (active),1%,84% (active),94.8% (active)
CCC(C)(O)Cc1cnccn1 (centres undefined),3%,1%,1.75%,0%,1%,-2.7%,2%,-3%,7.25%,-1%,-2%,14.8%,0%,1%,12.1%,-10%,2%,9.25%
CN=C(NC1CCCCC1)c1ccc(NC(=O)c2ccc(C(=O)Nc3ccc(C(=NC)NC4CCCCC4)cc3)cc2)cc1,0%,81% (active),69.5%,2%,59%,24%,6%,96% (active),85.5% (active),6%,65%,92% (active),-1%,74% (active),33.7%,-1%,99% (active),94.8% (active)
CCCCCC/C=C\CCCCCCCCCc1c(O)c(OC)cc(O)c1CN(C)C,5%,94% (active),80.7% (active),-17%,94% (active),88.3% (active),15%,96% (active),87.1% (active),13%,30%,86.2% (active),5%,96% (active),80.8% (active),2%,94% (active),79.6% (active)
CN(C)c1ccc(/C=C/c2ccnc3ccccc23)cc1Cl,23%,95% (active),-10.1%,4%,97% (active),-4.1%,0%,97% (active),66.8%,-6%,94% (active),-12.6%,2%,97% (active),29.4%,-3%,95% (active),5.25%
c1ccc([P+](Cc2ccc(C[P+](c3ccccc3)(c3ccccc3)c3ccccc3)s2)(c2ccccc2)c2ccccc2)cc1,35%,90% (active),80% (active),33%,96% (active),80.3% (active),37%,98% (active),80.7% (active),17%,77% (active),67.4%,47%,96% (active),81% (active),43%,96% (active),75.8% (active)
CN(C)C1C[C@@H](O[Si](C)(C)C(C)(C)C)C=C1S(=O)(=O)c1ccccc1 (some centres undefined),-16%,100% (active),44.8%,-4%,100% (active),47.8%,-18%,100% (active),36.4%,-14%,99% (active),33.5%,-14%,100% (active),7.75%,4%,100% (active),58%
